In publication PMC5540273 (PLoS ONE, 2017):

What was measured:
Conditions in all cases: concentration: 1 μM, replicates: in singlicate; n = 1
HUNK = tested on: HUNK
ICK = tested on: ICK
IGF1R = tested on: IGF1R
IKK-alpha = tested on: T1, IKK-alpha
T1 construct: gene CHUK

IKK-beta = tested on: T2, IKK-beta
T2 construct: gene IKBKB

IKK-epsilon = tested on: T3, IKK-epsilon
T3 construct: gene IKBKE

INSRR = tested on: INSRR
INSR = tested on: INSR
IRAK1 = tested on: IRAK1
IRAK3 = tested on: IRAK3
IRAK4 = tested on: IRAK4
ITK = tested on: ITK
[1] = tested on: JAK1(JH1domain-catalytic)
[2] = tested on: JAK1(JH2domain-pseudokinase)
[3] = tested on: JAK2(JH1domain-catalytic)
[4] = tested on: JAK3(JH1domain-catalytic)
JNK1 = tested on: T4, JNK1
T4 construct: gene MAPK8

JNK2 = tested on: T5, JNK2
T5 construct: gene MAPK9

JNK3 = tested on: T6, JNK3
T6 construct: gene MAPK10

KIT-autoinhibited = tested on: KIT-autoinhibited
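Also: KINOMEscan kinase panel screen.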

SMILES	%Inh (HUNK)	%Inh (ICK)	%Inh (IGF1R)	%Inh (IKK-alpha)	%Inh (IKK-beta)	%Inh (IKK-epsilon)	%Inh (INSRR)	%Inh (INSR)	%Inh (IRAK1)	%Inh (IRAK3)	%Inh (IRAK4)	%Inh (ITK)	%Inh [1]	%Inh [2]	%Inh [3]	%Inh [4]	%Inh (JNK1)	%Inh (JNK2)	%Inh (JNK3)	%Inh (KIT-autoinhibited)
COc1cc(Nc2nccc(N3CCC(NC(=O)Nc4cc(C)ccc4C)C3)n2)cc(OC)c1OC (centres unmarked) [GSK1379762]	0%	22%	15%	21%	17%	23%	9%	0%	58%	73%	16%	30%	5%	0%	76%	0%	24%	2%	11%	0%
Cc1cc(NCC(c2ccccc2)c2ccccc2)nc(NCc2ccc(C(F)(F)F)cc2)n1 [GW497681]	13%	0%	27%	0%	0%	26%	0%	0%	23%	0%	8%	0%	10%	0%	0%	0%	0%	0%	0%	0%
COc1ccc(Nc2nccc(-c3cccc(NC(=O)c4cc5cc(F)ccc5[nH]4)c3)n2)cc1 [GSK1229782]	8%	0%	17%	21%	13%	0%	0%	0%	25%	42%	3%	23%	34%	0%	10%	0%	28%	34%	15%	0%
NC(=O)c1nnc2ccccc2c1N	0%	13%	0%	27%	35%	0%	12%	29%	54%	19%	33%	64%	4%	37%	58%	65%	27%	17%	13%	19%
Cc1cc(N2Cc3ccccc3C2)nc(Nc2ccc(S(=O)(=O)N3CCOCC3)cc2)n1.Cl [GSK1669917]	0%	99.9%	2%	0%	0%	29%	0%	100%	0%	0%	0%	0%	11%	0%	0%	0%	3%	13%	1%	3%
CCCc1ccc(S(=O)(=O)NC2CCN(c3ccnc(Nc4ccc(F)cc4)n3)C2)cc1 (centres unmarked) [GSK1379715]	5%	0%	0%	33%	36%	0%	0%	1%	36%	0%	16%	6%	18%	0%	52%	0%	24%	21%	9%	0%
CC(C)(C)c1ccc(C(=O)Nc2cn3cc(Cl)ccc3n2)cc1	43%	0%	0%	0%	100%	0%	0%	0%	0%	23%	0%	0%	0%	7%	1%	0%	0%	0%	0%	42%
Fc1cc(Cl)ccc1Nc1ccnc2cc(-c3ccc(CN4CCCCC4)o3)ccc12 [GW560116]	9%	0%	24%	0%	0%	20%	0%	0%	22%	0%	0%	2%	11%	0%	24%	0%	0%	1%	0%	0%
Fc1cc(Cl)ccc1Nc1ccnc2cc(I)ccc12 [GW551191]	45%	1%	6%	1%	11%	19%	0%	0%	32%	11%	14%	13%	0%	0%	1%	0%	18%	29%	10%	0%
Cc1c(Cn2ccn3c(=O)cc(N4CCOCC4)nc23)cccc1C(F)(F)F [GSK2289044]	29%	0%	0%	0%	0%	3%	0%	0%	0%	4%	0%	5%	83%	0%	0%	0%	3%	6%	3%	0%
